NPR1 activator = GC-A (human) enzyme activation. 370,000 tested, 0.14% active. HEK293 GC-A cells, cGMP TR-FRET, EC30 ANP; 0% at EC30 ANP, 100% saturating ANP. activation, % at 10 µM. P16066; in the data active means activation above about 40%
HDAC3 inhib = inhibitors of human histone deacetylase 3. O15379. recombinant HDAC3, fluorogenic peptide/trypsin coupled, fluorescence. inhibition, % at 8.3 µM. 320,000 tested, 0.15% active; in the data active means inhibition above about 26%, passing the limit was not always enough; inconclusive means no clear call, values can overlap the other calls
GC-B act = GC-B (human) receptor activation; P20594; HEK293-GC-B cells, CNP EC30, cGMP TR-FRET; 0% at EC30 CNP, 100% saturating CNP; activation, % at 10 µM; 370,000 tested, 0.11% active;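 active means activation at 10 µM reaching about 35% in either raw or pattern-adjusted values, limit read from the data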
ALR H2O2 inh = inhibitors of human sulfhydryl oxidase ALR; purified ALR, DTT oxidation, H2O2 HRP-luminol luminescence; 290,000 tested, 3.8% active; inhibition, % (test concentration not listed); P55789;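 active means mean replicate inhibition above about 79%, with every replicate also reaching it, limit read from the data; inconclusive means only one of the two criteria met; inactive means mean below limit and not every replicate reaching it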
Target sequence (P55789 whole entry, looked up): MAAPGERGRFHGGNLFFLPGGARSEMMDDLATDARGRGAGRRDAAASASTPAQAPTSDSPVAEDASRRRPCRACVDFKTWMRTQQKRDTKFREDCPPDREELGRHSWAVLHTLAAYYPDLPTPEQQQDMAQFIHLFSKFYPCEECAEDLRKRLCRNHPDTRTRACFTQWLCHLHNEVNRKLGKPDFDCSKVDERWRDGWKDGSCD
Active calls of the source: *; ? = inconclusive; . = no result given. Many of the other results were omitted from the sample, so hits are more common in it than they were.

SMILES	NPR1 activator	HDAC3 inhib	GC-B act	ALR H2O2 inh
CC1CCN(C(=O)N2c3ccccc3Sc3ccccc32)CC1	-12	3	-9	89*
S=c1[nH]c2ccc(Cl)cc2[nH]1	1	6	-2	56
Cc1cccc(C)c1NC(=O)c1nc(S(=O)(=O)Cc2ccccc2)ncc1Cl	-1	.	1	97*
COCCNC(=S)N/N=C/c1ccc(N2CCOCC2)cc1	-3	-8	0	99*
COc1ccc(N2CCN(C(c3cccs3)C(C)NC(=O)C(=O)N3CCCC3)CC2)cc1 (centres undefined)	-2	5	-1	98*
Cc1ccc(C(=O)n2nc(-c3ccccc3)nc2NCc2ccco2)cc1	0	2	-9	2
CCCOc1ccccc1N1C(=O)CC(N(O)c2ccccc2)C1=O (centres undefined)	5	6	-2	97*
O=C(O)c1cccc(Cn2c(Cl)c(/C=N/Nc3ccccc3)sc2=O)c1	.	-1	.	100*
CC(=O)C1=C(C)NC(SCc2cccc3ccccc23)=C(C#N)C1c1ccco1 (centres undefined)	2	6	2	99*
COc1ccc(N(C)S(=O)(=O)c2cccc(C(=O)Nc3cccc(C(=O)NC4CC4)c3)c2)cc1	5	2	4	94*
Clc1nnc(N2CCCCC2)c2ccccc12	-1	3	5	98*
Cc1ccc(NC(=O)CSc2nc(NS(=O)(=O)c3ccccc3)cc(=O)[nH]2)cc1	.	-3	.	98*
O=c1[nH]n(-c2cccc3cccnc23)c(=O)c2ccccc12	3	-1	2	-8
Nc1nc(-c2ccco2)nn1C(=O)c1ccccc1	2	35*	6	2
O=C(c1ccc(-c2ccccc2)cc1)C1CCCN(Cc2ccncc2)C1 (centres undefined)	-3	9	-3	8
Cn1c2ccccc2c2cc(C(=O)N3CCN(CCO)CC3)sc21	-6	-2	-9	99*
Cc1ccnc(Nc2nc(-c3ccccc3)cs2)c1	6	2	-1	-4
Cc1ccccc1NC(=O)/C(=C/c1ccco1)c1ccccc1	-7	1	-5	83*
Cc1ccsc1/C=N/Nc1ccc(C(=O)O)cc1	5	2	-3	.
CNC(=O)CSc1nc2nn(-c3ccccc3)c(=O)c-2c2n1CCCCC2	2	5	-8	-5
CC(C)N1CCC1(C)C(=O)Nc1cc(-c2ccccc2)nn1C (centres undefined)	2	.	1	.
O=C(CCN1C(=O)COc2ccccc21)NCc1cccs1	-1	0	4	5
CC1(C)CC(=O)C2=C(C1)Nc1ccccc1NC2c1ccccn1 (centres undefined)	4	-3	-4	83*
Cc1[nH]nc(-c2ccc(O)cc2O)c1-c1nc2ccccc2s1	35	-1	10	87*
O=c1cnnc(SCc2ccc([N+](=O)[O-])cc2)[nH]1	0	-3	-4	100*
SMILES	NPR1 activator	HDAC3 inhib	GC-B act	ALR H2O2 inh
O=C(CN1CCc2cc3c(cc2C1)OCCCO3)Nc1c(F)cccc1F	-1	2	-2	-5
COC(=O)C1CSC(C(=O)OC)N1C(=O)Nc1ccccc1 (centres undefined)	0	0	-5	.
O=C(O)c1ccc(N=N/C(=N\Nc2ccc(C(=O)O)cc2)c2ccccc2)cc1	3	0	-4	98*
Cc1ccc(CNC(=O)COC(=O)c2ccc(S(=O)(=O)N3CCOCC3)cc2)cc1	-1	?	-1	1
COc1cccc(C(=O)N[C@H](C(=O)N2CCC[C@H]2C(=O)NCc2ccccc2)C2CCCCC2)c1	-2	.	0	.
COc1ccccc1-n1ccnc(SCC(=O)NCc2ccccc2)c1=O	-1	.	4	.
CCCN(CCC)c1ccc(/C=N/NC(=O)CN2CCOCC2)cc1	.	-14	.	99*
CCOC1=C2[C@@H](CN(S(=O)(=O)c3ccc(C)cc3)[C@H]2c2cccs2)[C@H]2C(=O)N(c3ccccc3)C(=O)[C@H]2C1	-4	.	-5	.
CCOc1ccc(CN(C)c2ccc(S(=O)(=O)N3CCN(C)CC3)cc2[N+](=O)[O-])cc1OC	.	1	.	-4
CC(C)OC(=O)c1ccc2ccc(-c3ccccc3)nc2c1	-4	.	-8	.
O=C1NC(Cc2ccc(O)cc2)c2nc3ccc(Br)cc3c(=O)n2-c2ncccc21 (centres undefined)	-8	.	0	.
CCOc1ccc(CCNC(=O)CCC(=O)N2CCOc3ccccc32)cc1OCC	-1	-1	0	-1
COc1ccccc1NC(=O)CSc1nc(=O)n(CCN(C)C)c2c1CCCC2	3	3	2	-4
CC(=O)c1cccc(NC(=O)CSCc2ccc(Br)cc2)c1	1	4	-4	-10
O=C(CSc1n[nH]c(-c2ccccc2Br)n1)NC(=O)NCc1ccco1	0	-4	0	1
COc1ccc(-c2ccc(CO)o2)cc1N	-7	-8	-4	99*
COc1ccc(CNC(=O)c2ccc[nH]2)cc1Cl	2	2	3	-6
CC(NC(=O)Nc1ccc(O)cc1)(C(F)(F)F)C(F)(F)F	1	8	1	98*
O=S(=O)(c1ccccc1)N1CCN=C1SCc1cccnc1	2	-3	0	100*
CCCCNC(=O)c1ccc2c(=O)n(CCCOCC)c(=S)[nH]c2c1	-2	-1	2	-4
O=c1oc2ccccc2n1CSC1=NCCS1	-3	3	-1	99*
COC(=O)/C=C/S(=O)(=O)c1ccc(NC(C)=O)cc1	0	10	6	98*
Cc1ccccc1OC(=O)n1c(=S)oc2cc(Cl)ccc21	0	0	6	83*
Cc1ccc(/C=C/C(=O)NCc2ccc3c(c2)OCO3)o1	3	0	2	92*
CCCCOc1ccc(C(=O)NCC(=O)N(C)CC(=O)Nc2ccc(N3CCOCC3)cc2)cc1	6	-1	-2	41
COc1ccc(N=C2C(=O)N3CCCc4cccc2c43)cc1	-2	4	-3	99*
COc1cccc(Nc2c(F)c(F)c(F)c(F)c2C(=O)O)c1	-5	4	1	99*
O=C1CSC(c2cccs2)N1c1ccccc1 (centres undefined)	3	-3	5	.
O=S1(=O)c2ccc(Br)cc2OC[C@H](Cc2ccccc2)N1Cc1cn(Cc2ccc(Cl)cc2)nn1	2	.	1	.
